Laboratory results published in PubChem BioAssay (NCATS).
Values joined by “and” are separate entries in the source; they are usually repeats but may differ in a detail not shown here. Equal entries are not always repeated. Results filed as inconclusive are left out. Entries that show only a call come without a potency. More than one record can exist for a structure, and the calls need not agree. Active and inactive are the calls of the source. Unless noted, calls follow the shape of the dose curve; as a rule, active = well fitted curve in the direction sought with a large enough effect; inconclusive = small, poorly fitted or top-dose-only effect, or another doubt; inactive = no such curve, though single readings can be large; an effect the other way counts as inactive or inconclusive.

Assays:
[1] = Cell Viability - BJ (AID 421; calls by dose curve;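 also: potency is read from the fitted curve at half-maximal effect; cells exposed to compound for 40 hours at 37 °C before readout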); settings: BJ fibroblast viability, qHTS
Method in brief: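 Normal human BJ foreskin fibroblasts, 1500/well in complete medium, treated 40 hr at 37 °C. Cellular ATP by CellTiter-Glo luminescence; normalized to DMSO and 100 uM tamoxifen, AC50 from Hill fit.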

[2] = Cell Viability - Jurkat (AID 426;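 active = dose-dependent loss of cell ATP signal giving a full or clear fitted curve, ranked by lower potency value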; also: potency is read from the fitted curve at half-maximal effect); settings: qHTS
Method in brief: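 qHTS, 1536-well; Jurkat E6-1, 5000 cells/well, complete medium; cpd 40 hr, 37 °C; CellTiter-Glo 20 min RT; luminescence. AC50 by Hill fit.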

[3] = Cell Viability - Hek293 (AID 427;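 active = compounds whose dose-response curve shows a full or clear partial loss of cell viability, called from curve shape rather than a numeric limit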;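 also: potency is read from the fitted curve at half-maximal effect; cells exposed to compound for 40 hours at 37 °C before reading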); settings: qHTS
Method in brief: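 HEK293 cells in complete medium were exposed to compound for 40 hr at 37 °C, then cellular ATP was read by CellTiter-Glo luminescence. Data were normalized to DMSO (basal) and 100 uM tamoxifen (100% inhibition), and AC50 came from Hill fits.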

[4] = Cell Viability - MRC5 (AID 434; calls by dose curve;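 also: potency is read from the fitted curve at half-maximal effect; potency reflects cytotoxicity seen as loss of intracellular ATP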); settings: MRC5 lung fibroblast viability, qHTS
Method in brief: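 qHTS cytotoxicity in human lung fibroblast MRC5 cells; 40 hr treatment, 37 °C; cellular ATP by luciferase luminescence; DMSO = 0%, 100 uM tamoxifen = 100% inhibition; Hill-fit AC50.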

[5] = Cell Viability - SK-N-SH (AID 435; calls by dose curve;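 also: potency is read from the fitted curve at half-maximal effect; compound exposure lasted 40 h at 37 °C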); settings: SK-N-SH neuroblastoma cell viability qHTS
Method in brief: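 SK-N-SH human neuroblastoma cells (1500/well) were exposed to compounds in complete medium for 40 h at 37 °C, and intracellular ATP was then measured by CellTiter-Glo luminescence. AC50 was taken from Hill fits, normalized to DMSO and 100 uM tamoxifen.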

[6] = target: Mitogen-activated protein kinase 10 (Mus musculus) (UniProt Q61831); assay: JNK3 AlphaScreen Assay (AID 530; active = well fitted curve in either direction with a large enough effect, not every such curve was filed as active;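 also: kinase came from lysate of stimulated human HepG2 cells; signal reports phosphorylation of biotinylated GST-cJun 1-79 at Ser73 with 10 µM ATP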); settings: JNK3 lysate, c-Jun phosphorylation; series mostly up to 57.1 µM
Method in brief: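 Compound titrations were preincubated 15 minutes at room temperature with substrate, antibody and pre-activated JNK3-containing HepG2 lysate. Reactions were started with 10 uM ATP and stopped with EDTA-containing bead buffer for AlphaScreen detection.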

[7] = Cell Viability - N2a (AID 540); settings: N2a mouse neuroblastoma cell viability; activity change, negative = cytotoxicity: at 92.2 µM (top of the series); also: nearly all actives have a fitted effect of over 45% in size
Method in brief: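 Luminescent ATP signal (CellTiter-Glo, 20 min at room temperature) served as the viability read-out after N2a cells were treated with compounds for 40 hours at 37 °C. Concentration-response data were fitted to the Hill equation for AC50.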

[8] = Cell Viability - NIH 3T3 (AID 541); settings: NIH 3T3 cell viability, qHTS; series mostly up to 92.2 µM; also: nearly all actives have a fitted effect of over 25% in size
Method in brief: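 Luminescent ATP signal (CellTiter-Glo) served as the viability read-out after NIH 3T3 cells were exposed to compounds over a concentration range for 40 hr at 37 °C. Hill-equation modelling of concentration-response data gave AC50.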

[9] = Cell Viability - H-4-II-E (AID 543); settings: H-4-II-E rat hepatoma viability; series mostly up to 92.2 µM; also: nearly all actives have a fitted effect of over 35% in size
Method in brief: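 Luminescent ATP signal (CellTiter-Glo) served as the viability read-out, with cytotoxicity seen as a concentration-dependent ATP drop. Cells were treated for 40 hours in complete medium. AC50 values derive from Hill-equation modelling.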

[10] = Cell Viability - SH-SY5Y (AID 544); settings: SH-SY5Y neuroblastoma cell viability; series mostly up to 92.2 µM; also: nearly all actives have a fitted effect of over 55% in size
Method in brief: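 Luminescent ATP read-out (CellTiter-Glo) measures loss of viable SH-SY5Y neuroblastoma cells after 40 hr compound exposure at 37 °C. AC50 values derive from standard Hill modelling of qHTS concentration-response data.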

[11] = Cell Viability - Mesenchymal (AID 546); settings: mesenchymal cells viability, qHTS; series mostly up to 91.7 µM;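 also: cells exposed to compound for 40 hours before reading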
Method in brief: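 AC50 values reflect the drop in intracellular ATP in a human kidney mesenchymal line derived from normal glomeruli. Treatment lasts 40 hr at 37 °C in complete medium, and the signal comes from CellTiter-Glo luminescence.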

[12] = Cellular Toxicity (caspase-3) HepG2 (AID 654); settings: HepG2 caspase-3 activation, luminescence, 0% = DMSO only, 100% = tamoxifen; series mostly up to 92.2 µM;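 also: cells exposed to compound for 16 hours before reading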
Method in brief: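 Cells plated 5 hr at 37 °C, compound added, incubated 16 hr at 37 °C. Caspase-Glo 3/7 reagent followed, 20 min at room temperature, then luminescence read. Activation scored as signal increase; AC50 from Hill fit.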

[13] = Cellular Toxicity (caspase-3) Jurkat (AID 655); settings: Jurkat caspase-3 activation, luminescence, DMSO = 0%, tamoxifen = 100%; series mostly up to 92.2 µM;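 also: cells exposed to compound for 16 h at 37 °C before reading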
Method in brief: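 Jurkat cells (5000/well) in complete medium were treated with compounds for 16 hr at 37 °C, then Caspase-Glo 3/7 luminescence was read after 20 min at room temperature. Data normalized to DMSO (basal) and 100 uM tamoxifen (100%); AC50 from Hill fit.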

[14] = Cellular Toxicity (caspase-3) HUV-EC-C (AID 656); settings: HUV-EC-C cells, caspase-3 activation (apoptosis), vehicle = 0, 100 µM tamoxifen = 100%; series mostly up to 92.2 µM
Method in brief: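 HUV-EC-C endothelial cells, 1000/well, were pre-incubated 5 hr at 37°C, then exposed to compounds for 16 hr at 37°C. Caspase-Glo 3/7 luminescence was read after 20 min at room temperature. AC50 came from Hill fits, normalized to DMSO and 100 uM tamoxifen.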

[15] = target: 3',5'-cyclic-AMP phosphodiesterase 4B (Homo sapiens) (UniProt Q07343); assay: qHTS Assay for Inhibitors of PDE-IV (AID 607; active = well fitted activation curve with a large enough effect in the main read-out, with a control signal flat, not every such curve was filed as active); settings: HEK293 ACTOne CNG channel cells, membrane potential fluorescence; series mostly up to 22.9 µM
3',5'-cyclic-AMP phosphodiesterase 4B (Homo sapiens), sequence (Q07343 whole entry, looked up): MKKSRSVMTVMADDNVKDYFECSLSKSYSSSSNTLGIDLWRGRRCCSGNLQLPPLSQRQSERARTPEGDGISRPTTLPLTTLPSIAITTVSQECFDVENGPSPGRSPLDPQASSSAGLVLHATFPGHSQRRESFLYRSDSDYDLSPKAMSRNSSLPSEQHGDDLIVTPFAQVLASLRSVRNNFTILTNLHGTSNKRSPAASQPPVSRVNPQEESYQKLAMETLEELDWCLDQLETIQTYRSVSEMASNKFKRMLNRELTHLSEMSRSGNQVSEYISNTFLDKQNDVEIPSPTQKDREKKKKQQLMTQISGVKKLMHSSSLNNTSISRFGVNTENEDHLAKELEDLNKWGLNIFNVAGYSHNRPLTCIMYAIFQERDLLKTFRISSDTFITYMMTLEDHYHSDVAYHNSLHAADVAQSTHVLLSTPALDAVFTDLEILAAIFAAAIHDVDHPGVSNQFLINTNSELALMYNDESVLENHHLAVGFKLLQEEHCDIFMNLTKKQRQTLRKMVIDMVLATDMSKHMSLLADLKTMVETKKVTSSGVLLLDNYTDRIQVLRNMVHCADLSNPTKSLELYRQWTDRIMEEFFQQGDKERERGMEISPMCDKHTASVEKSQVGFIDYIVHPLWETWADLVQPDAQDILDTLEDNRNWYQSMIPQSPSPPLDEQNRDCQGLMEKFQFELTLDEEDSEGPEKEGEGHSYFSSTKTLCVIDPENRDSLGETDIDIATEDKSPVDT
Method in brief: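 HEK293 ACTOne cells with CNG channel (1000/well), endogenous PDE4; membrane potential dye, compounds up to 22.9 uM final. Fluorescence Ex 535/Em 590; RO 20-1724 (100 uM final) as reference.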

[16] = target: Cytochrome P450 1A2 (Homo sapiens) (UniProt P05177); assay: p450-cyp1a2 (AID 410; calls by dose curve; also: potency is read from the fitted curve at half-maximal effect); settings: recombinant CYP1A2, luciferin-ME demethylation, luminescence; series mostly up to 57 µM
Cytochrome P450 1A2 (Homo sapiens), sequence (P05177 whole entry, looked up): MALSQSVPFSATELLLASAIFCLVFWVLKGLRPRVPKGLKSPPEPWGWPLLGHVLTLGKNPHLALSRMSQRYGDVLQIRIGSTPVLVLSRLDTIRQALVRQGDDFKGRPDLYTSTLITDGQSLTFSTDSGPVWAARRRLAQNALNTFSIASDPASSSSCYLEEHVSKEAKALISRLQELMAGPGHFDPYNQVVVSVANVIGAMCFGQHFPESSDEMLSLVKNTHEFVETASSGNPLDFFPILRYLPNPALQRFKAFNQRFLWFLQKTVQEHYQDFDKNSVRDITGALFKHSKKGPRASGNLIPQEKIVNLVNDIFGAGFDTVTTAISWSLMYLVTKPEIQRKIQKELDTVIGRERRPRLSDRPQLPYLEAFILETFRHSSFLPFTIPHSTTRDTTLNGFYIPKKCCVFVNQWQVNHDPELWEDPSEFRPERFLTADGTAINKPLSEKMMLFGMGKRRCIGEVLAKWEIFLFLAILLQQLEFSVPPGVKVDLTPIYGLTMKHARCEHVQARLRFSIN
Method in brief: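 Luminescent readout of luciferin formed from Luciferin-ME by human CYP1A2; data normalized against complete inhibition by 57 uM furafylline. Enzyme 20nM, substrate 100uM at Km, 100mM KPO4 buffer, 60 min reaction at room temperature.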

[17] = target: Glucocorticoid receptor (Homo sapiens) (UniProt P04150); assay: GR-GFP Redistribution (AID 450;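 active = compounds whose dose series gives a full or clear partial fitted curve of increased nuclear translocation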; also: potency is read from the fitted curve at half-maximal effect); settings: U2OS GR-GFP nuclear translocation, laser cytometry, 2 h
Glucocorticoid receptor (Homo sapiens), sequence (P04150 whole entry, looked up): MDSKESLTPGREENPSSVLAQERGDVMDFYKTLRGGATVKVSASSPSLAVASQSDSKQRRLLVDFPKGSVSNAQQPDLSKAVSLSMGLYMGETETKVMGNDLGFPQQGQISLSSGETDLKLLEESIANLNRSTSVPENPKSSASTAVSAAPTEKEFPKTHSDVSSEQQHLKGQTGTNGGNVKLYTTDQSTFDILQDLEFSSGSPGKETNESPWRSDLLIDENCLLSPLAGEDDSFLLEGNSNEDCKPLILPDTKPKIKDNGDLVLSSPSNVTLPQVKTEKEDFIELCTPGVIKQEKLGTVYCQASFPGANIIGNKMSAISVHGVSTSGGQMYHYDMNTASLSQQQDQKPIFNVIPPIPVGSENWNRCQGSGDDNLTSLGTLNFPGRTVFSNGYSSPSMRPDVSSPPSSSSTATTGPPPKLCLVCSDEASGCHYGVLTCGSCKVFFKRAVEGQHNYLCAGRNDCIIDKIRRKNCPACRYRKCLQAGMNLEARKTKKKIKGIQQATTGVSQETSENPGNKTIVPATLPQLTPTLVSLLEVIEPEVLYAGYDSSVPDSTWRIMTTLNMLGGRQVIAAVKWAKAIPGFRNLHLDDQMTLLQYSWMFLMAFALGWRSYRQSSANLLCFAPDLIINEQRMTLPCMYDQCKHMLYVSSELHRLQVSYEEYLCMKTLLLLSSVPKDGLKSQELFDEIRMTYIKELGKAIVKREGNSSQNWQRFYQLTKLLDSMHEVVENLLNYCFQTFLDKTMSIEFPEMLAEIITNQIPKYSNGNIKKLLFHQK

| Structure (SMILES) | Potency [1] | Potency [2] | Potency [3] | Potency [4] | Potency [5] | outcome [6] | activity change, negative = cytotoxicity [7] | Potency [8] | Potency [9] | Potency [10] | Potency [11] | outcome [12] | outcome [13] | outcome [14] | Potency [15] | Potency [16] | Potency [17] |
| --- | --- | --- | --- | --- | --- | --- | --- | --- | --- | --- | --- | --- | --- | --- | --- | --- | --- |
| CN(C)NC(=O)CCC(=O)O | > 92 µM (inactive) | > 92 µM (inactive) | > 92 µM (inactive) | > 92 µM (inactive) | > 92 µM (inactive) | inactive | -4.24% (inactive) | inactive | inactive | inactive | inactive | inactive | inactive | inactive |  |  |  |
| CCCN1CCO[C@@H]2c3cc(O)ccc3OC[C@@H]21 |  |  |  |  |  | inactive |  |  |  |  |  |  |  |  | inactive |  |  |
| CCCCC(CC)COC(=O)c1ccccc1C(=O)OCC(CC)CCCC (configuration not stated) | > 92 µM (inactive) | > 92 µM (inactive) | > 92 µM (inactive) | > 92 µM (inactive) | > 92 µM (inactive) |  | -29.3% (inactive) |  | inactive | inactive | inactive | inactive | inactive | inactive |  |  |  |
| O=[N+]([O-])c1cc([N+](=O)[O-])c2ccccc2c1 | > 92 µM (inactive) | > 92 µM (inactive) | > 92 µM (inactive) | > 92 µM (inactive) | > 92 µM (inactive) |  | -22.1% (inactive) | inactive |  | inactive | inactive | inactive | inactive | inactive |  |  |  |
| C=CC(=O)NCNC(=O)C=C | > 92 µM (inactive) | > 92 µM (inactive) | > 92 µM (inactive) | > 92 µM (inactive) | > 92 µM (inactive) | inactive | 2.37% (inactive) | inactive | inactive | inactive | inactive | inactive | inactive | inactive |  |  |  |
| Cc1cc(O)ccc1Cl | > 92 µM (inactive) | > 92 µM (inactive) | > 92 µM (inactive) | > 92 µM (inactive) | > 92 µM (inactive) | inactive | -7.18% (inactive) | inactive | inactive | inactive | inactive | inactive | inactive | inactive |  |  |  |
| CCCCOC(=O)c1ccccc1C(=O)OCc1ccccc1 | > 92 µM (inactive) | > 92 µM (inactive) | > 92 µM (inactive) | > 92 µM (inactive) | > 92 µM (inactive) |  | -9.01% (inactive) | inactive | inactive | inactive | inactive | inactive | inactive | inactive |  |  |  |
| CC(C)(O)C(=O)Nc1ccc([N+](=O)[O-])c(C(F)(F)F)c1 | > 92 µM (inactive) | > 92 µM (inactive) | > 92 µM (inactive) | > 92 µM (inactive) | > 92 µM (inactive) | inactive | -95.6% (active) |  |  | inactive | inactive | inactive | inactive | inactive |  |  |  |
| Cc1nc(-c2ccc(-c3ccc(C(=O)N4CCc5cc6c(cc54)C4(CCN(C)CC4)CO6)cc3)c(C)c2)no1 |  |  |  |  |  | inactive |  |  |  |  |  |  |  |  |  | inactive and 39.8 µM (active) | > 46 µM (inactive) |
| CCCCCCCCc1ccc(O)cc1 | > 92 µM (inactive) | > 92 µM (inactive) | > 92 µM (inactive) | > 92 µM (inactive) | > 92 µM (inactive) | inactive | -16.1% (inactive) | inactive | inactive | inactive | inactive | inactive | inactive | inactive |  |  |  |
| C[C@@H](N)Cc1cnc[nH]1 |  |  |  |  |  | inactive |  |  |  |  |  |  |  |  | inactive |  | > 46 µM (inactive) |
| Nc1ccc(Cl)cc1 | > 92 µM (inactive) | > 92 µM (inactive) | > 92 µM (inactive) | > 92 µM (inactive) | > 92 µM (inactive) | inactive | -1.41% (inactive) | inactive | inactive | inactive | inactive | inactive | inactive | inactive |  |  |  |
| CCOC(=O)c1cncn1[C@H](C)c1ccccc1 |  |  |  |  |  | inactive |  |  |  |  |  |  |  |  | inactive |  | > 46 µM (inactive) |
| C1CCC(NC2CCCCC2)CC1 | > 92 µM (inactive) | > 92 µM (inactive) | > 92 µM (inactive) | > 92 µM (inactive) | > 92 µM (inactive) | inactive | 3.55% (inactive) and 8.48% (inactive) | inactive | inactive | inactive | inactive | inactive | inactive | inactive |  |  |  |
| COc1ccc(C(c2ccc(OC)cc2)C(Cl)(Cl)Cl)cc1 | > 92 µM (inactive) |  |  | > 92 µM (inactive) | > 92 µM (inactive) |  |  | inactive |  |  | inactive | inactive | inactive | inactive |  |  |  |
